The results in this text go back to PubChem BioAssay (NCI).

The structures appear in SMILES notation. Compounds without any hit were thinned out: in the full panel of roughly 83,000, 20% have a hit.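 Plates (96-well) were seeded with cells, treated with compound at one concentration, and incubated for 48 hours before percent growth was determined.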 A number with no mark means an inactive call. The source made the active and inactive calls. The calls were made as follows: active = growth percent below 10; inactive = the rest.

Among the test systems are NCI-H23 lung; NCI-H322M lung; HOP-62 NSCLC; NCI-H460 lung; HOP-92 NSCLC; NCI-H522 lung; A549/ATCC NSCLC; 786-0 renal; COLO 205 colon; DU-145 prostate; K-562 leukemia; MALME-3M melanoma; MDA-MB-231 breast; RXF 393 renal; SF-268 CNS; SF-295 CNS; SF-539 CNS; UACC-257 melanoma; M14 melanoma.
What all share (assay): NCI-60 one-dose screen, 48 h (100 = growth as untreated, 0 = no growth, -100 = all killed)
Common to all, as to conditions: 10 µM unless noted

Consider `CN(C)CCCNC(=O)c1cncnc1Nc1ccc2c(ccn2Cc2cccc(F)c2)c1`, for which the growth is 95.6% in the assay on NCI-H23 lung; 98.6% with NCI-H322M lung; 99.9% in the assay with HOP-62 NSCLC; 95.5% in the assay with NCI-H460 lung; 78.3% in the assay on HOP-92 NSCLC; 98.2% in the assay on NCI-H522 lung. Also, the growth is 84.9% in the assay on A549/ATCC NSCLC; 79.5% in the assay with 786-0 renal; 84.6% with COLO 205 colon; 97.8% with DU-145 prostate; 37.5% in the assay on K-562 leukemia; 81.9% in the assay with MALME-3M melanoma. Also, the growth with MDA-MB-231 breast was 67.6%; in the assay with RXF 393 renal, 70.9%; with SF-268 CNS, 85.6%; with SF-295 CNS, 106%; with SF-539 CNS, 83.7%; in the assay on UACC-257 melanoma it was 84.4%. For the same molecule, the growth in the assay on M14 melanoma is 107%.
As to `COc1ccc(C/C(C)=C(\c2ccc(O)cc2)c2ccc(OCCN3CCCCC3)cc2)cc1`, the growth in the assay with NCI-H23 lung is 90.1%; in the assay with NCI-H322M lung it was 93.8%; in the assay with HOP-62 NSCLC it was 95.6%; with NCI-H460 lung, 72.6%; with HOP-92 NSCLC, 72.3%; in the assay with A549/ATCC NSCLC, 79.2%. The growth with 786-0 renal is 76.8%; with COLO 205 colon, 89.4%; in the assay with DU-145 prostate, 90.8%; with K-562 leukemia, 22.8%; in the assay on MALME-3M melanoma it was 87.6%; with MDA-MB-231 breast it was 104%. In addition, the growth in the assay on RXF 393 renal was 79.9%; with SF-268 CNS, 81.7%; with SF-295 CNS, 98.8%; in the assay with SF-539 CNS, 83%; in the assay with UACC-257 melanoma, 110%; in the assay on M14 melanoma, 40.4%.
For the molecule `CCOC(=O)C1=C(CCl)N(C)C(=O)NC1c1ccc2c(c1)OCO2` (stereo not given), the growth with NCI-H23 lung was 70.7%; in the assay with NCI-H322M lung it was 85%; in the assay on HOP-62 NSCLC it was 74.7%; in the assay with NCI-H460 lung, 72.1%; in the assay on HOP-92 NSCLC it was 53.9%; in the assay with NCI-H522 lung, 32.7%. In addition, the growth is 87.5% in the assay on A549/ATCC NSCLC; 53.9% with 786-0 renal; 69.1% in the assay with COLO 205 colon; 33.4% in the assay on DU-145 prostate; 16.7% with K-562 leukemia; 65% with MALME-3M melanoma. In addition, the growth in the assay on MDA-MB-231 breast is 65.3%; in the assay on RXF 393 renal it was 41.3%; with SF-268 CNS, 91.6%; in the assay with SF-295 CNS it was 95.1%; in the assay on SF-539 CNS it was 32.5%; in the assay on UACC-257 melanoma, 59.5%. Besides, the growth in the assay on M14 melanoma was 42.1%.
Take `COc1cc(O)c2c(=O)c3c(CC=C(C)C)cc(OC)c(O)c3oc2c1`: the growth in the assay on NCI-H23 lung was 41.4%; in the assay with NCI-H322M lung, 38.3%; in the assay on HOP-62 NSCLC, 25.4%; in the assay with NCI-H460 lung it was 12.5%; with HOP-92 NSCLC, 80.8%; with NCI-H522 lung, -12.9% (active). Besides, the growth was 35.6% in the assay with A549/ATCC NSCLC; 36.1% in the assay with 786-0 renal; 112% with COLO 205 colon; 19.5% in the assay with DU-145 prostate; 12.2% in the assay on K-562 leukemia; 66.9% with MALME-3M melanoma. In addition, the growth in the assay with MDA-MB-231 breast is 24.3%; in the assay with RXF 393 renal it was 13.7%; in the assay on SF-268 CNS it was 51.9%; with SF-295 CNS, 42.2%; in the assay with SF-539 CNS, 6.54% (active); with UACC-257 melanoma, 63.1%. Also, the growth in the assay with M14 melanoma was 15.6%.
